From PubChem BioAssay (NCI)
The panel holds about 83,000 compounds, 20% with a hit somewhere; the sample as a whole holds those more often.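 Each cell line was grown in a 96-well plate and treated with one concentration of compound for 48 hours. Values below 10 were considered active.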 The source made the active and inactive calls.

Experiments:
Test in all cases: NCI-60 one-dose screen, 48 h (100 = growth as untreated, 0 = no growth, -100 = all killed)
SK-MEL-2 melanoma = conditions: 10 µM unless noted
EKVX NSCLC = conditions: 10 µM unless noted
SN12C renal = conditions: 10 µM unless noted
UO-31 renal = conditions: 10 µM unless noted
TK-10 renal = conditions: 10 µM unless noted
ACHN renal = conditions: 10 µM unless noted
CAKI-1 renal = conditions: 10 µM unless noted
A498 renal = conditions: 10 µM unless noted
CCRF-CEM leukemia = conditions: 10 µM unless noted
MOLT-4 leukemia = conditions: 10 µM unless noted
SR leukemia = conditions: 10 µM unless noted
RPMI-8226 leukemia = conditions: 10 µM
OVCAR-8 ovarian = conditions: 10 µM unless noted
OVCAR-5 ovarian = conditions: 10 µM unless noted
OVCAR-4 ovarian = conditions: 10 µM unless noted
IGROV1 ovarian = conditions: 10 µM unless noted
OVCAR-3 ovarian = conditions: 10 µM unless noted
HS 578T breast = conditions: 10 µM unless noted
NCI/ADR-RES ovarian = conditions: 10 µM unless noted
SK-OV-3 ovarian = conditions: 10 µM

Measured: growth

Brc1ccc(Br)nn1
active: SK-MEL-2 melanoma -50.2% | EKVX NSCLC -95.4% | SN12C renal -76.8% | UO-31 renal -39.9% | TK-10 renal -78.3% | ACHN renal 2.74% | CAKI-1 renal -92.3% | A498 renal -80.8% | CCRF-CEM leukemia -13.5% | MOLT-4 leukemia -13.6% | SR leukemia -25.8% | RPMI-8226 leukemia -19.7% | OVCAR-8 ovarian -34.1% | OVCAR-5 ovarian -58.6% | IGROV1 ovarian -77.8% | OVCAR-3 ovarian -97.7% | HS 578T breast -0.414% | NCI/ADR-RES ovarian -32.5%
inactive: OVCAR-4 ovarian 26%

COc1ccccc1/C=C/C(=O)/C=C/c1ccccc1O
inactive: SK-MEL-2 melanoma 72.5% | EKVX NSCLC 46.2% | A498 renal 108% | OVCAR-4 ovarian 12.6% | SK-OV-3 ovarian 88.9%
active: SN12C renal -18.7% | UO-31 renal -83.4% | TK-10 renal -0.117% | ACHN renal -81.1% | CAKI-1 renal -62.5% | CCRF-CEM leukemia -44.1% | MOLT-4 leukemia -26.3% | SR leukemia -61.2% | RPMI-8226 leukemia -53.7% | OVCAR-5 ovarian -35% | IGROV1 ovarian 5.17% | OVCAR-3 ovarian -40.9% | HS 578T breast -40.9% | NCI/ADR-RES ovarian -19.4%

O=C1CN2CCC1C/C2=C\c1ccnc2c(Cl)cccc12 (configuration not stated)
inactive: SK-MEL-2 melanoma 85.8% | EKVX NSCLC 95.7% | SN12C renal 94.3% | UO-31 renal 75.5% | TK-10 renal 127% | ACHN renal 91.2% | CAKI-1 renal 93.9% | A498 renal 159% | CCRF-CEM leukemia 96.8% | MOLT-4 leukemia 97.1% | RPMI-8226 leukemia 62.2% | OVCAR-8 ovarian 99.4% | OVCAR-5 ovarian 103% | OVCAR-4 ovarian 93.6% | SK-OV-3 ovarian 94.1% | IGROV1 ovarian 95.3% | HS 578T breast 219% | NCI/ADR-RES ovarian 101%
active: SR leukemia -24%

CCOC(=O)c1cn2c3c(cc(F)cc3c1=O)C(CC)c1ccccc1C2 (configuration not stated)
inactive: SK-MEL-2 melanoma 96.8% | EKVX NSCLC 99.7% | SN12C renal 96.3% | TK-10 renal 111% | ACHN renal 105% | CAKI-1 renal 102% | A498 renal 89.5% | CCRF-CEM leukemia 74.9% | MOLT-4 leukemia 65.6% | SR leukemia 66.2% | RPMI-8226 leukemia 64.2% | OVCAR-8 ovarian 95.9% | OVCAR-5 ovarian 104% | SK-OV-3 ovarian 104% | IGROV1 ovarian 93.1% | OVCAR-3 ovarian 92.9% | NCI/ADR-RES ovarian 91.2%
active: UO-31 renal -57.3%

COc1ccc(C2SC(C)C(=O)N2CCc2cccs2)cc1OC (configuration not stated)
inactive: SK-MEL-2 melanoma 93% | EKVX NSCLC 66.4% | SN12C renal 90.1% | UO-31 renal 79.2% | TK-10 renal 113% | ACHN renal 80.1% | CAKI-1 renal 73.2% | A498 renal 81.9% | CCRF-CEM leukemia 75.9% | MOLT-4 leukemia 64.7% | SR leukemia 63.8% | RPMI-8226 leukemia 68.8% | OVCAR-8 ovarian 85.1% | OVCAR-5 ovarian 104% | SK-OV-3 ovarian 102% | IGROV1 ovarian 79.6% | OVCAR-3 ovarian 95.3% | HS 578T breast 95.4% | NCI/ADR-RES ovarian 86.1%

Cc1nc(NC(=O)COc2cccc(/C=C3\COc4ccccc4C3=O)c2)sc1C
inactive: A498 renal 87.2% | SK-OV-3 ovarian 92.2%
active: SK-MEL-2 melanoma -77% | EKVX NSCLC -23.3% | SN12C renal -46.1% | UO-31 renal -80.1% | TK-10 renal -74.1% | ACHN renal -96.9% | CAKI-1 renal -94.3% | CCRF-CEM leukemia -74.7% | MOLT-4 leukemia -36.8% | SR leukemia -69.5% | RPMI-8226 leukemia -74.2% | OVCAR-8 ovarian 7.04% | OVCAR-3 ovarian -83.3% | HS 578T breast -33.7%

COC(=O)CCC(=O)c1ccccc1
inactive: SK-MEL-2 melanoma 110% | EKVX NSCLC 89.7% | SN12C renal 103% | UO-31 renal 118% | TK-10 renal 118% | ACHN renal 106% | CAKI-1 renal 96.8% | A498 renal 112% | CCRF-CEM leukemia 101% | MOLT-4 leukemia 101% | SR leukemia 90.9% | RPMI-8226 leukemia 98.6% | OVCAR-8 ovarian 102% | OVCAR-5 ovarian 98.4% | OVCAR-4 ovarian 112% | SK-OV-3 ovarian 119% | OVCAR-3 ovarian 111% | HS 578T breast 123%

CCCN(CCC)c1ccc(/C=C/c2ccc3cc(OCC)ccc3n2)cc1
active: SR leukemia -8.74%
inactive: SK-MEL-2 melanoma 88.2% | EKVX NSCLC 86.3% | SN12C renal 90.7% | UO-31 renal 71.8% | TK-10 renal 116% | ACHN renal 92.4% | CAKI-1 renal 85.1% | A498 renal 64.6% | CCRF-CEM leukemia 63.4% | MOLT-4 leukemia 53% | RPMI-8226 leukemia 35.6% | OVCAR-8 ovarian 94.6% | OVCAR-5 ovarian 110% | SK-OV-3 ovarian 104% | IGROV1 ovarian 99.6% | HS 578T breast 66.5% | NCI/ADR-RES ovarian 93.1%

NC(=O)c1nc2c([nH]c1=O)CCCC2
inactive: SK-MEL-2 melanoma 106% | EKVX NSCLC 114% | SN12C renal 107% | UO-31 renal 83.5% | TK-10 renal 102% | ACHN renal 106% | CAKI-1 renal 93% | A498 renal 99.4% | CCRF-CEM leukemia 94.4% | MOLT-4 leukemia 97.3% | SR leukemia 100% | RPMI-8226 leukemia 96.5% | OVCAR-8 ovarian 106% | OVCAR-5 ovarian 117% | OVCAR-4 ovarian 109% | SK-OV-3 ovarian 94.7% | IGROV1 ovarian 115% | OVCAR-3 ovarian 108% | HS 578T breast 109% | NCI/ADR-RES ovarian 105%

Clc1ccc2c(c1)C[C@H]1C[C@@H](c3cccs3)N2O1
inactive: SK-MEL-2 melanoma 113% | EKVX NSCLC 83.2% | SN12C renal 106% | UO-31 renal 93.4% | TK-10 renal 104% | ACHN renal 104% | CAKI-1 renal 94.4% | A498 renal 77.1% | CCRF-CEM leukemia 100% | MOLT-4 leukemia 89.3% | SR leukemia 82.4% | RPMI-8226 leukemia 86.7% | OVCAR-8 ovarian 99.9% | OVCAR-5 ovarian 89.5% | SK-OV-3 ovarian 98.9% | IGROV1 ovarian 94.5% | NCI/ADR-RES ovarian 102%

Cc1ccc(C2SCC(=O)N2NC(=O)c2[nH]c3ccc(F)cc3c2-c2ccccc2)cc1 (configuration not stated)
inactive: SK-MEL-2 melanoma 97.6% | EKVX NSCLC 84.4% | SN12C renal 95.8% | UO-31 renal 75.1% | TK-10 renal 108% | ACHN renal 89.9% | CAKI-1 renal 77.1% | A498 renal 86.5% | CCRF-CEM leukemia 89.1% | MOLT-4 leukemia 69.2% | SR leukemia 76.1% | RPMI-8226 leukemia 86.7% | OVCAR-8 ovarian 92.1% | OVCAR-5 ovarian 99.9% | SK-OV-3 ovarian 107% | IGROV1 ovarian 88.4% | OVCAR-3 ovarian 92% | HS 578T breast 95.3% | NCI/ADR-RES ovarian 92%

CC(=O)N(CC(O)CO)c1c(I)c(C(=O)NCCO)c(I)c(C(=O)NCC(O)CO)c1I (configuration not stated)
inactive: SK-MEL-2 melanoma 95.8% | EKVX NSCLC 105% | SN12C renal 98.9% | UO-31 renal 69.3% | TK-10 renal 114% | ACHN renal 103% | CAKI-1 renal 99.3% | A498 renal 110% | CCRF-CEM leukemia 93.4% | MOLT-4 leukemia 84.3% | SR leukemia 77.2% | RPMI-8226 leukemia 102% | OVCAR-5 ovarian 99.8% | OVCAR-4 ovarian 102% | SK-OV-3 ovarian 103% | IGROV1 ovarian 103% | OVCAR-3 ovarian 107% | HS 578T breast 116%

O=C(NCc1ccc(F)cc1)C1CN(c2ccc(Cl)cc2)N(c2ccc(Cl)cc2)C1=O (configuration not stated)
inactive: SK-MEL-2 melanoma 64.6% | EKVX NSCLC 74.8% | SN12C renal 83% | UO-31 renal 51% | TK-10 renal 100% | ACHN renal 75.6% | CAKI-1 renal 57.6% | A498 renal 39.8% | CCRF-CEM leukemia 61.8% | MOLT-4 leukemia 37.1% | SR leukemia 24.3% | RPMI-8226 leukemia 72.8% | OVCAR-8 ovarian 80% | OVCAR-5 ovarian 85.6% | OVCAR-4 ovarian 66.6% | IGROV1 ovarian 77.4% | HS 578T breast 52.6% | NCI/ADR-RES ovarian 52.9%

O=S(=O)(/N=C1C=C/C(=N\S(=O)(=O)c2ccccc2)c2ccccc2\1)c1ccccc1
inactive: SK-MEL-2 melanoma 114% | EKVX NSCLC 104% | SN12C renal 101% | UO-31 renal 67.1% | TK-10 renal 147% | ACHN renal 105% | CAKI-1 renal 99.4% | A498 renal 117% | CCRF-CEM leukemia 71.7% | MOLT-4 leukemia 87.1% | SR leukemia 107% | RPMI-8226 leukemia 77.9% | OVCAR-8 ovarian 94.9% | OVCAR-5 ovarian 114% | OVCAR-4 ovarian 91.9% | SK-OV-3 ovarian 104% | IGROV1 ovarian 112% | HS 578T breast 112% | NCI/ADR-RES ovarian 102%

O=C1c2cc(S(=O)(=O)O)ccc2C(=O)c2c1cccc2[N+](=O)[O-]
inactive: SK-MEL-2 melanoma 108% | EKVX NSCLC 120% | SN12C renal 103% | UO-31 renal 85.3% | TK-10 renal 116% | ACHN renal 111% | CAKI-1 renal 102% | A498 renal 103% | CCRF-CEM leukemia 97.8% | MOLT-4 leukemia 100% | SR leukemia 98.2% | OVCAR-8 ovarian 95.6% | OVCAR-5 ovarian 110% | OVCAR-4 ovarian 115% | SK-OV-3 ovarian 106% | IGROV1 ovarian 120% | OVCAR-3 ovarian 114% | HS 578T breast 106% | NCI/ADR-RES ovarian 111%

O=[N+]([O-])c1ccc(C=C2C(Cl)=C(Cl)C(Cl)=C2Cl)cc1
inactive: SK-MEL-2 melanoma 102% | EKVX NSCLC 91.6% | SN12C renal 52.3% | TK-10 renal 28.3% | ACHN renal 45.5% | CAKI-1 renal 53% | A498 renal 104% | CCRF-CEM leukemia 15.7% | RPMI-8226 leukemia 11.4% | OVCAR-8 ovarian 22.4% | OVCAR-5 ovarian 112% | OVCAR-4 ovarian 54.5% | SK-OV-3 ovarian 115%
active: UO-31 renal -19.8% | MOLT-4 leukemia 5.43% | SR leukemia -1.36% | OVCAR-3 ovarian -17% | HS 578T breast -13.4%

O=C(N/N=C/c1ccc(F)cc1)c1[nH]c2ccc(I)cc2c1-c1ccccc1
active: EKVX NSCLC 5.92% | CAKI-1 renal 5.08% | SK-OV-3 ovarian -1.53% | OVCAR-3 ovarian 5.48%
inactive: SK-MEL-2 melanoma 71.9% | SN12C renal 32.6% | UO-31 renal 46% | TK-10 renal 65.2% | ACHN renal 36% | A498 renal 39.1% | CCRF-CEM leukemia 39.2% | MOLT-4 leukemia 72.5% | SR leukemia 114% | RPMI-8226 leukemia 22% | OVCAR-8 ovarian 45.5% | OVCAR-4 ovarian 37.2% | IGROV1 ovarian 23.8% | HS 578T breast 51.8%
